Hits are enriched below; roughly 1.7% of the tested compounds scored in any of these assays.
3CLpro inhibitor: SARS-CoV 3CLpro protease inhibition | P0C6X7 | recombinant SARS-CoV 3CLpro, quenched FRET peptide cleavage | inhibition, % at 6 µM | AID 1706 | 290,000 compounds, 0.14% hits; in the data active = inhibition above about 12%
CCHF vOTU inh: CCHFV vOTU protease inhibition; Pep-AMC fluorescence; 370,000 compounds, 0.55% hits; inhibition, % at 11.5 µM; in the data active = inhibition above about 30%
RecA intein inh: blocks M. tuberculosis RecA intein splicing | cell-free RecA intein splicing, fluorescence | inhibition, % (test concentration not listed) | 290,000 compounds, 0.75% hits | AID 2221; in the data active = inhibition above about 30%
Target sequence (P9WHJ3 whole entry, looked up): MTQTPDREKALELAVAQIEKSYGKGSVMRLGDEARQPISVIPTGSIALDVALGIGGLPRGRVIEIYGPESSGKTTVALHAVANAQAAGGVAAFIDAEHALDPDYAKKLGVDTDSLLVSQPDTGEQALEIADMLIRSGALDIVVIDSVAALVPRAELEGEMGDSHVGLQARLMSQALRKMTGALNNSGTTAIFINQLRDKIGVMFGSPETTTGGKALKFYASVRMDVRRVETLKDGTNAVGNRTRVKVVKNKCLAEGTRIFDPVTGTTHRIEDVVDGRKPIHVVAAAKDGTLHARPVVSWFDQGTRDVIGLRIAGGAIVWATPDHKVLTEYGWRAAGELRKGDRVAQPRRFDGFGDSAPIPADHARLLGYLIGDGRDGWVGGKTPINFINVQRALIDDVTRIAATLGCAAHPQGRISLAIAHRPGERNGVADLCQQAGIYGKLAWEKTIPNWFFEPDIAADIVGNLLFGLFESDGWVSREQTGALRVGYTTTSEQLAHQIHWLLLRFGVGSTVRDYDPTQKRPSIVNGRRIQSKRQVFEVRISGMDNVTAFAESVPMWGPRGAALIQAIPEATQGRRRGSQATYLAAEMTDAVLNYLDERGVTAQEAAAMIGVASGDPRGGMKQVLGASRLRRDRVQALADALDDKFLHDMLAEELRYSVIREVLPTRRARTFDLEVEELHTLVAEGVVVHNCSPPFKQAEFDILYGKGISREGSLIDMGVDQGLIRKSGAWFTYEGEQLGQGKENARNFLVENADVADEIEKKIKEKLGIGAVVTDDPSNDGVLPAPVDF
PriA SSB inh: inhibitors of Klebsiella pneumoniae PriA binding to SSB C-terminal tail; AlphaScreen SSBct-PriA binding, biotinylated peptide; inhibition, % at 33 µM; 430,000 compounds, 0.6% hits; AID 1272365; in the data active = inhibition mostly above about 37%, no sharp cut-off; inactive = mostly below about 20%
VHR inh abs: blocks human VHR1 dual specificity phosphatase. P51452. recombinant VHR phosphatase, pNPP absorbance. inhibition, % at 13.3 µM. 290,000 compounds, 0.52% hits. AID 1654; in the data active = inhibition above about 50%
Numbers stand for hits; . = inactive; / = not tested or not shown; ! = a repeat was not active.

SMILES	3CLpro inhibitor	CCHF vOTU inh	RecA intein inh	PriA SSB inh	VHR inh abs
COc1ccc(-c2ccc(N3CCC(C(=O)NCc4ccco4)CC3)nn2)cc1	/	/	/	.	/
O=C(CN1CC(=O)Oc2ccccc21)Nc1nc(-c2ccccn2)cs1	/	/	/	100.0	/
Cc1cc(C(=O)Nc2nc(-c3ccncc3)cs2)on1	/	/	/	.	/
Cc1nc(C)c(-c2ccc(=O)n(CCNC(=O)c3c(-c4ccccc4Cl)noc3C)n2)s1	/	/	/	37	/
COc1ccc(CC(=O)NCCn2cc(-c3nc(C)no3)nn2)cc1Cl	/	/	/	.	/
COC(=O)Cc1cc(=O)n(-c2nc3ccccc3[nH]2)[nH]1	.	.	.	74.6	.
Cc1ccc(N=Nc2cc(C)ccc2N)cc1	.	.	.	93	.
O=C(Nc1ccccc1)Nc1cc(N2CCCC2)ncn1	/	/	/	.	/
C=CC[C@H](CC(=O)N(CCO)Cc1ccccc1)C(=O)N[C@H](COC(=O)[C@H](CC=C)CC(=O)OC(C)(C)C)Cc1c[nH]c2ccccc12	/	.	/	.	/
Cc1onc(-c2ccccc2Cl)c1C(N)=O	.	.	.	.	.
O=[N+]([O-])c1cccc2c([As](=O)(O)O)cccc12	.	.	35.3	.	.
Brc1ccc2c(c1)OCCSCCOCCSCCO2	/	/	/	43	/
Cc1cc(C(=O)Nc2ccc(N3CCOCC3)cc2)c2ccccc2n1	.	.	.	.	.
O=C(Nc1nc(-c2ccccn2)cs1)c1ccc(N2CCOCC2)nc1	/	/	/	95	/
O=C(NC1CCCCC1)C(c1ccccc1)N(Cc1cccnc1)C(=O)c1csnn1 (centres undefined)	.	.	/	.	.
CC(=O)N1CCc2c(sc(NC(=O)CCCSc3ccccc3)c2C(N)=O)C1	/	/	/	.	/
O=C(NCc1cc(C(F)(F)F)cc(C(F)(F)F)c1)C1CC(c2c(Cl)cccc2Cl)=NO1 (centres undefined)	.	.	.	.	.
N#CC1=C(N)C(C#N)(C#N)[C@H](c2ccncc2)[C@H]2CN(C(=O)OCc3ccccc3)CC=C12	.	.	.	.	53.8
Cc1ccc(C)c(N2CCN(c3nc4ccccc4c(=O)n3Cc3ccccc3)CC2)c1	.	.	.	104	.
O=C(NCCCn1ccnc1)C(=O)NCC1OCCN1C(=O)c1ccc2c(c1)OCO2 (centres undefined)	/	/	/	71.0	/
CC1(C)CC(=O)c2cc(OCC(=O)NCCCN3CCN(c4ccc(F)cc4)CC3)ccc2O1	.	.	.	.	53
COc1ccc(NC(=O)Cn2cccc(-c3nc(-c4ccccc4)no3)c2=O)cc1Cl	/	/	/	.	/
O=C1c2ccccc2C(=O)c2cc(Cl)c(Cl)cc21	/	/	/	.	/
CC(C)OC(=O)C(C(=O)C(F)(F)F)c1cc(NS(=O)(=O)c2cc([N+](=O)[O-])ccc2Cl)ccc1O (centres undefined)	/	/	/	.	/
O=C(/C=C/c1ccc([N+](=O)[O-])s1)Nc1ccc2c3c(cccc13)CC2	/	/	/	.	/
SMILES	3CLpro inhibitor	CCHF vOTU inh	RecA intein inh	PriA SSB inh	VHR inh abs
COC(=O)[C@@H]1[C@@H](C(=O)OC)C2(c3ccccc3-c3ccccc32)N(c2ccc(Cl)cc2)N1C#N	.	.	51.2	.	.
CCC1(C)NC(C(=O)O)Cc2c1[nH]c1ccccc21 (centres undefined)	.	.	.	.	60
CC(C)(C)C(=O)[C@@H]1[C@@H]2C(=O)N(Cc3ccccc3)C(=O)[C@@H]2[C@H]2c3ccccc3C=CN12	.	/	/	/	.
CCC(C(=O)Nc1cccc(C(F)(F)F)c1)c1ccccc1 (centres undefined)	13	.	.	.	.
O=C(C1=COCCO1)N1CCCc2ccccc21	/	/	/	.	/
O=C(c1ccco1)c1ccc(CNS(=O)(=O)c2ccc3c(c2)CCCC3)s1	/	/	/	.	/
OC(CNCc1ccccc1)Cn1ccc2ccccc21 (centres undefined)	.	.	.	.	.
Brc1cccc(-c2ccccn2)n1	/	/	/	.	/
O=C(CCc1ccccc1O)N/N=C/c1ccc(Sc2cccc3cccnc23)o1	.	.	.	/	.
O=C(Nc1nc(-c2ccco2)cs1)c1ccc(N2CCOCC2)nn1	/	/	/	.	/
CCC(C(=O)NC1CCCC1)N(C(=O)Cn1nnc(-c2ccc(C)o2)n1)c1ccccc1OC (centres undefined)	.	.	.	.	.
O=C(NCC1CCN(C(=O)c2cccnc2)CC1)c1cccc2ccccc12	/	/	/	.	/
CC(=O)c1cccc(NC(=O)c2onc(C)c2Cl)c1	.	.	.	115	.
Cc1ccccc1OCC(=O)NCC#CCOc1ccc2c(c1)OCO2	/	/	/	.	/
O=C(CCn1nc(-c2ccccc2)cc1-c1ccccc1)N/N=C\c1ccco1	/	/	/	.	/
CC(=O)Nc1ccc(NS(=O)(=O)c2cccc3nonc23)cc1	.	.	/	.	58
CCOC(=O)NN=Cc1ccc(-c2cccc(C(F)(F)F)c2)o1	/	/	/	.	/
Cc1ccc(C(C[N+](=O)[O-])c2c(-c3ccccc3O)[nH][nH]c2=O)cc1 (centres undefined)	.	.	53	.	.
N#Cc1ccc(COC(=O)c2cccnc2Cl)cc1	.	.	.	.	59.1
CC1(C)CC(=O)C2=C(C1)OC1=C(C(=O)CC(C)(C)C1)C2c1ccc(O)cc1	/	/	/	.	/
Cc1ccc(Cn2ncc(Cl)c(Cl)c2=O)cc1	.	.	38.1	.	.
Nc1nc(N2CCCCC2)nc(N2CCCCC2)n1	.	.	.	.	52
Cc1cccc(C)c1Nc1nnc(SCC(=O)NC(=O)c2cccn2C)s1	.	.	.	.	51
COc1cc(C=NNC(=O)c2ccccn2)ccc1OC(=O)c1cccs1	/	/	/	.	/
O=c1[nH]c(-c2ccccn2)cc2ccccc12	.	.	.	.	.
SMILES	3CLpro inhibitor	CCHF vOTU inh	RecA intein inh	PriA SSB inh	VHR inh abs
O=C(CCCn1nnnc1CN1CCOCC1)N1CCC(c2ccc(F)cc2)C1 (centres undefined)	.	.	.	39	.
N#C/C(=C\c1ccc([N+](=O)[O-])o1)c1nc2ccccc2[nH]1	.	.	.	.	52
O=C(NN=Cc1ccc(OC(=O)c2ccc3c(c2)OCO3)cc1)c1cncc(Br)c1	/	/	/	.	/
COCCN=c1scc(-c2cc(OC)c(OC)c(OC)c2)n1/N=C/c1c(C)[nH]c2ccccc12	.	.	.	/	.
O=C(CCc1ccccc1)NC(=S)Nc1ccccc1[N+](=O)[O-]	.	.	.	38.8	.
CCCN1CCCc2cc(CCNS(=O)(=O)c3cc(F)ccc3F)ccc21	/	/	/	68	/
O=C(N/N=C/c1ccc(OC(=O)c2ccc3c(c2)OCO3)cc1)c1cncc(Br)c1	.	.	.	/	51
COc1ccc(C(=O)/C=C/c2ccc(OC)c(COc3ccccc3F)c2)cc1	.	.	.	.	.
CC(C)c1ccc(C=NNC(=O)c2nnn(-c3nonc3N)c2CSC2=NCCS2)cc1	/	/	/	.	/
Cc1cc(NC(=O)CN2C(=O)NC3(CCC(C)CC3)C2=O)no1 (centres undefined)	.	.	.	.	51
O=C(Nc1nc(-c2ccccn2)cs1)c1ccc(F)c(S(=O)(=O)N2CCOCC2)c1	/	.	/	45	/
Cc1ccc(CNc2nccn(-c3cccc(Cl)c3C)c2=O)cc1	/	/	/	46.0	/
Cc1ccc(CCNc2ccc3ccccc3c2)cn1	.	.	38.1	.	/
COc1ccc(NS(=O)(=O)c2ccc(-c3cnc(C4CC4)o3)cc2)cc1OC	.	.	.	.	52
Cc1ncc(CO)c(C=NNc2ccc(C(F)(F)F)cn2)c1O	/	/	/	72	/
CC(C(=O)OCC(=O)c1ccccc1)N1C(=O)C2C3CCC(C3)C2C1=O (centres undefined)	.	.	.	.	54
COc1cccc2[nH]c(C(=O)NCCCN3CCCC3=O)cc12	.	.	.	.	.
COCc1ccc(-c2c(-c3ccccc3OC)sc3cc4c(cc23)OCO4)cc1	/	.	/	.	/
CCn1c(C)cc2c(c1=O)C(c1ccncc1)C(C#N)=C(N)O2 (centres undefined)	.	.	.	.	.
O=C(O)CC1S/C(=N\N=C2\CSC(=O)N2)NC1=O (centres undefined)	/	/	/	64	/
COc1ccccc1C(CNc1ccc(S(=O)(=O)N2CCCC2)cc1[N+](=O)[O-])N(C)C (centres undefined)	.	.	.	.	.
COc1ccccc1NS(=O)(=O)c1ccc(-c2cnc(C3CC3)o2)cc1	.	.	.	.	.
N/C(=N\OC(=O)c1cccc(C(F)(F)F)c1)c1cnccn1	.	.	.	/	.
O=C(NN=Cc1ccco1)c1ccccn1	/	/	/	60	/
